This is an account of results in PubChem BioAssay AID588342 (National Center for Advancing Translational Sciences (NCATS), 2011).

About 25,000 (6.9%) of roughly 360,000 compounds were called active. Inconclusive results (about 9%) are left out. The full list was thinned out, with actives kept by preference. A number with no mark means an inactive call. Calls follow the shape of the dose curve; as a rule, active = well fitted inhibition curve with a large enough effect; inconclusive = small, poorly fitted or top-dose-only effect; inactive = flat fitted curve, though single readings scatter.
Potency is read from the fitted curve at half-maximal effect.

Sequence of Luciferin 4-monooxygenase (Photinus pyralis) (P08659 whole entry, looked up): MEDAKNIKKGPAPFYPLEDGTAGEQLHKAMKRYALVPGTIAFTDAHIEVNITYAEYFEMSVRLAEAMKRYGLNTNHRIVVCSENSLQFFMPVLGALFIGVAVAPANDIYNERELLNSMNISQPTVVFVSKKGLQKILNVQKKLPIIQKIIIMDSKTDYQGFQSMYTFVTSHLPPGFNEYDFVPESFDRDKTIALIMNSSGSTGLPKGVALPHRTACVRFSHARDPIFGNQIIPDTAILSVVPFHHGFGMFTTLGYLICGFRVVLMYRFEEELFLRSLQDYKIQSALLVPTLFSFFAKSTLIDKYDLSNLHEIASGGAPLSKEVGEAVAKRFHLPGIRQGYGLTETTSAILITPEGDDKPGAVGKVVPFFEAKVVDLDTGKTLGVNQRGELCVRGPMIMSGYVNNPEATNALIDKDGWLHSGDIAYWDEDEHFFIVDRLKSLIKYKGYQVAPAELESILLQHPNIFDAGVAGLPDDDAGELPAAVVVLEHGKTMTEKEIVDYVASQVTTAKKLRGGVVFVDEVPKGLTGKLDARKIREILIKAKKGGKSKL

The test addresses Luciferin 4-monooxygenase (Photinus pyralis) (UniProt P08659). The test can be described thus: qHTS profiling assay for firefly luciferase inhibitor/activator using purifed enzyme and Km concentrations of substrates (counterscreen for miR-21 project). Also: nearly all actives have a fitted effect of over 55% in size.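 As to activity change, negative = inhibition: plate controls were vehicle for no effect and reference inhibitor for full effect.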 The conditions noted are these: purified FLuc, luminescence inhibition; series mostly up to 57.5 µM; activity change, negative = inhibition: at the top concentration. The method, boiled down: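 Purified P. pyralis luciferase, 10 nM final, with Km-level 10 uM D-luciferin and 10 uM ATP in 50 mM Tris acetate pH 7.5, 10 mM Mg acetate, 0.01% Tween-20, 0.05% BSA; 6-point qHTS titration about 60 µM downward; luminescence read.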
Take `CC(C)C(=O)NCc1cc(-c2ccc(Cl)cc2)no1`: the “activity change, negative = inhibition” value was 3.81%.
Still for that read-out and setting: as for `CCN(C(=O)CSc1ncn[nH]1)c1cccc2ccccc12`, the figure is 0.343%.
Turning to `COc1ccc(S(=O)(=O)N2CCOCC2)cc1NC(=O)CSc1cc(C)ccc1C`, the “activity change, negative = inhibition” value is 1.8%.
Consider `Cc1csc(NC(=O)CSc2nnc(-c3cccnc3)o2)n1`, for which the “activity change, negative = inhibition” value was 0.524%.
On the same count and under the same terms, the result for `Cc1ccc(NC(=O)c2oc3ccccc3c2NC(=O)Cc2cccs2)cc1` reads 1.25%; that for `CC(C)N1CCC(NC(=O)Nc2ccccc2)CC1`, 0.545%.
In the case of `O=C(Nc1ccccc1N1CCCCC1)c1ccc2nccnc2c1`, the “activity change, negative = inhibition” value was -1.25%.
For the compound `O=C(O/N=C(/c1ccccc1)c1ccncc1)c1ccccc1[N+](=O)[O-]`, the “activity change, negative = inhibition” value was -2.68%.
`CCC(=O)c1ccc(OC(=O)/C=C/c2cc(OC)c(OC)c(OC)c2)cc1`: the “activity change, negative = inhibition” value was -18.9%.
As to `CCOC(=O)c1nn(-c2cccc(C)c2)cc1C(=O)c1ccccc1`, the Potency is 9.53 µM (active).
As to `Cc1ccc2nc(COc3cccc(NC(=O)Nc4ccc(C)c(Cl)c4)c3)cc(=O)n2c1`, the “activity change, negative = inhibition” value is -15.5%.
Same read-out and setting: the result for `CSCCC(NC(=O)c1ccccc1)C(=O)N1CCCCCCC1` (stereo not given) reads 0.843%.
Consider `N#Cc1c(NC(=O)C2CCCO2)sc2c1CCCCC2` (stereo not given), for which the Potency is 13.5 µM (active).
As for `O=C(Nc1nc2ccc(F)cc2s1)c1nc(SCc2ccccc2F)ncc1Cl`, the “activity change, negative = inhibition” value is 0.507%.
The same measure, in the same setting: the result for `CC(=O)N1c2ccc(S(=O)(=O)N(C)CC(=O)N(C)Cc3ccccc3)cc2CC1C` (stereo not given) reads 4.32%.
For `C[C@@H]1NC(=O)[C@@]2(C)[C@@H](c3ccccc3)[C@H]3COc4ccccc4[C@@H]3N2C1=O`, the “activity change, negative = inhibition” value was 3%.
As for `CC(C#N)(NC(=O)CN1CCN(S(=O)(=O)c2cc(C(F)(F)F)ccc2Cl)CC1)C1CC1` (stereo not given), the “activity change, negative = inhibition” value is 0.354%.
Regarding `CCCc1cc(-c2nc(-c3ccc(C)cc3)cs2)ccn1`, the Potency was 23.9 µM (active).
As for `O=C(Nc1ccccn1)C1CCN(S(=O)(=O)c2ccc3c(c2)OCCO3)CC1`, the Potency was 19 µM (active).
For `Cc1nnsc1C(=O)NCc1c(F)cccc1Cl`, the “activity change, negative = inhibition” value was -1.24%.
As to `Cc1ccc(-c2noc(CSc3nnc(-c4cccs4)n3C)n2)cc1`, the “activity change, negative = inhibition” value was -21.4%.
Take `COCc1c(N)c(C)nc(Cl)c1C#N`: the Potency is 10.7 µM (active).
Regarding `CCc1ccccc1NC(=O)CSc1nnc(-c2ccccc2)c(-c2ccccc2)n1`, the “activity change, negative = inhibition” value is -4.53%.
Regarding `CCc1cc(C(N)=O)c(NC(=O)c2ccc(OC)cc2)s1`, the Potency was 6.01 µM (active).
Consider `COc1cc(OC)cc(C(=O)Nc2nnc(SCC(=O)NCC3CCCO3)s2)c1` (stereo not given), for which the Potency was 15.1 µM (active).
For `COCCNC(=O)CSc1c(C)cnc2c1c(=O)n(C)c(=O)n2C`, the “activity change, negative = inhibition” value is -1.51%.
For the compound `Cc1cccc2c1-c1sc(C(=O)Nc3ccc(F)cc3F)cc1CO2`, the “activity change, negative = inhibition” value was -14%.
As to `Cc1ccccc1Nc1nc(N)nc(COC(=O)CCC(=O)c2ccc(F)cc2)n1`, the “activity change, negative = inhibition” value is 4.1%.
The same measure, in the same setting: as for `Cn1nnnc1SCCCNCc1cccc(OCc2ccc(Cl)cc2)c1`, the figure is 5.77%; as for `COc1ccc(C(=O)N/N=C(\C)CC(=O)Nc2ccc(Cl)cn2)cc1`, -14.9%.
In the case of `CN(C(=O)CSc1nc(C2CC2)nc2ccccc12)c1nc(-c2ccccc2)cs1`, the “activity change, negative = inhibition” value is 1.2%.
Still for that read-out and setting: the result for `COc1ccc(OC)c(-c2nc(C(N)=O)c3c(n2)n(-c2ccc4c(c2)OCO4)c(=O)n3C)c1` reads 1.35%.
In the case of `CS(=O)(=O)n1nc(-c2ccco2)nc1N`, the “activity change, negative = inhibition” value is 1.41%.
Same read-out and setting: as for `CC(=O)c1cccc(NC(=S)N2CCN(S(C)(=O)=O)CC2)c1`, the figure is -1.09%; as for `O=C(NNC1=NCCC1)c1cccc(S(=O)(=O)N2CCCCC2)c1`, -1.3%.
With `CN(CC(=O)Nc1ccc(F)cc1)CC(=O)N1CCCCC1`, the “activity change, negative = inhibition” value is 13.3%.
On the same count and under the same terms, the result for `Cc1cc(OC(=O)c2ccccc2)c([N+](=O)[O-])c(=O)[nH]1` reads -7.98%; that for `O=C(NCCC1=CCCCC1)C1CCN(Cc2cnn(-c3ccccc3)c2-n2cccc2)CC1`, 0.886%.
Regarding `CC(C)(C)c1ccc(C(=O)CSc2ncn[nH]2)cc1`, the Potency is 4.78 µM (active).
As to `CCCCCc1ccc(-c2ccc(C(=O)O)cc2)nc1`, the Potency is 0.675 µM (active).
`O=C(CSc1nnnn1C1CCCC1)N1CCCCC1`: the Potency was 19 µM (active).
Take `Cc1ccc2nc(COc3cccc(NC(=O)c4ccccc4Cl)c3)cc(=O)n2c1`: the Potency was 10.7 µM (active).
In the case of `O=C(NC(=O)c1ccccc1N1CCCCC1)Nc1ccc(Br)cc1`, the “activity change, negative = inhibition” value was -6.23%.
For `CCC(=O)Nc1ccc(C)cc1-c1nc2ccccc2n(Cc2ccccc2)c1=O`, the “activity change, negative = inhibition” value was -1.05%.
On the same count and under the same terms, the result for `COc1ccccc1OCC(=O)OCn1c(SC)nnc(C)c1=O` reads 2.06%; that for `CCCSc1nc2sc3c(c2c(=O)n1-c1cccc(Br)c1)CC(C)(C)OC3`, 0.901%; that for `CNc1nc(-c2ccccc2)cc(-c2ccccc2)n1`, -4.74%.
`COc1ccc(N2C(=O)NC(NS(=O)(=O)c3ccc(Cl)cc3)(C(F)(F)F)C2=O)cc1` (stereo not given): the “activity change, negative = inhibition” value is 6.14%.
Same read-out and setting: as for `CCOC(=O)C1(Cc2ccccc2C)CCCN(C(=O)CCc2c(C)noc2C)C1` (stereo not given), the figure is -2.5%.
Turning to `COC(=O)c1ccccc1NC(=O)c1ccc(COc2ccccc2Cl)o1`, the “activity change, negative = inhibition” value is 0.735%.
